Entries with a potency or affinity are not part of this list. Unmarked numbers belong to inactive results.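 How the source made its calls: active means signal drop whose fitted half-maximal potency is at most twice the top valid dose tested; inconclusive means flat curve inhibiting 30 to 70 percent, or a poor fit; inactive means the rest.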
target: Endoplasmic reticulum aminopeptidase 2 (Homo sapiens) (UniProt Q6P179); assay: ERAP2 aminopeptidase inhibitors, dose response, selectivity assay for selective ERAP1 modulator project, biochemical, fluorescence plate reader, cherry-picked, set 2 (AID 743320); details: recombinant ERAP2, Arg-AMC fluorescence, 1 h; series mostly up to 11 µM; activity change, negative = inhibition: at the top concentration
Sequence (Q6P179 whole entry, looked up): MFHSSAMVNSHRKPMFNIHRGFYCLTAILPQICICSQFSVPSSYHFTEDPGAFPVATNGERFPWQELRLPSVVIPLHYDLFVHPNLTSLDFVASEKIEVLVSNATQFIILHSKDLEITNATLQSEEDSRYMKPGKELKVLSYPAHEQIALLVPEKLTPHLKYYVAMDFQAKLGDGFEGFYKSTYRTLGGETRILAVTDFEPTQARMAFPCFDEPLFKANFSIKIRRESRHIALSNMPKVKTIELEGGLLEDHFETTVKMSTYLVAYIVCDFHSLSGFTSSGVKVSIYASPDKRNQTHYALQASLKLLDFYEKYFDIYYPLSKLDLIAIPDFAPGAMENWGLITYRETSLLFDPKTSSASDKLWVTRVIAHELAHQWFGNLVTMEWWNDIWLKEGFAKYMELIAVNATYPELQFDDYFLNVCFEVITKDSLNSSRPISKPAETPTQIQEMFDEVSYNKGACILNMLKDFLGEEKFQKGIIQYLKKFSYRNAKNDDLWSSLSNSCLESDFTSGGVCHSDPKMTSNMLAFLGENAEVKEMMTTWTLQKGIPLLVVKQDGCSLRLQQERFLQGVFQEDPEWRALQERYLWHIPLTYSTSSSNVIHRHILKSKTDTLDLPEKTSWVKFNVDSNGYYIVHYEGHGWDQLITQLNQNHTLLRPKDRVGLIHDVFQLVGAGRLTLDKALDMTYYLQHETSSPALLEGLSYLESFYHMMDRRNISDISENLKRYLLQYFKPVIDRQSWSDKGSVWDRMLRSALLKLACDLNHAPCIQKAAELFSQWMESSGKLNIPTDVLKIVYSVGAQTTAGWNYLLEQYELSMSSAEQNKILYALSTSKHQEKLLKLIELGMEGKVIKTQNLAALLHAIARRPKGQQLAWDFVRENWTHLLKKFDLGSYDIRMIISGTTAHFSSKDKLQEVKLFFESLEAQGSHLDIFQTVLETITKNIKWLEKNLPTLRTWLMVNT

Going from `N#Cc1c(N2CCNCC2)nc(-c2ccco2)c2c1CCCC2` to `Cc1cc(=O)oc2cc(OCC(=O)N3CCN(C(C)c4ccccc4)CC3)c(Cl)cc12` (stereo not drawn), the “activity change, negative = inhibition” value rises from 31.3% to 461%.

With `CCN(CCCl)c1cc(CN(C)C)cc(NC(=O)c2ccc(C(=O)Nc3cc(CN(C)C)cc(N(CC)CCCl)c3)cc2)c1` the “activity change, negative = inhibition” value was -8.9%.

Source: PubChem BioAssay AID743320 (Broad Institute, 2014)
